This passage reports Potency results from PubChem BioAssay (Tox21).

Values joined by “and” are separate entries in the source; they are usually repeats but may differ in a detail not shown here. Equal entries are not always repeated. Inconclusive results are not listed. Some structures have more than one record in an assay (separate samples or runs), and their calls can disagree. Active and inactive are the calls of the source. Unless noted, calls follow the shape of the dose curve; as a rule, active = well fitted curve in the direction sought with a large enough effect in the repeat runs; inconclusive = weak or mixed curves; inactive = no such curve, though single readings can be large; an effect the other way counts as inactive or inconclusive.

Assay [1] in a line: qHTS assay to identify small molecule antagonists of the glucocorticoid receptor (GR) signaling pathway - cell viability counter screen (AID 720693). Also: nearly all actives have a fitted effect of over 55% in size. Background: Quantitative high-throughput screening tests each substance at several concentrations.
The nature of assay [2]: qHTS assay for identifying genotoxic compounds that show differential cytotoxicity against isogenic chicken DT40 cell lines with known DNA damage response pathways - wild type cell line (AID 743012). Also: nearly all actives have a fitted effect of over 60% in size. Also: potency is read from the fitted curve at half-maximal effect. The essentials:
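Endpoint: CellTiter-Glo luminescence, 30 min RT. Cells: wild type DT40, 300/well. Exposure: compounds in DMSO, 40 h, 37 C/5% CO2, after ~0.5 h pre-incubation.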

Assay [3] is described as follows: qHTS assay for identifying genotoxic compounds that show differential cytotoxicity against isogenic chicken DT40 cell lines with known DNA damage response pathways - Rev3 mutant cell line (AID 743014). Also: nearly all actives have a fitted effect of over 55% in size. Also: potency is read from the fitted curve at half-maximal effect.
Assay [4] can be described thus: qHTS assay for identifying genotoxic compounds that show differential cytotoxicity against isogenic chicken DT40 cell lines with known DNA damage response pathways - Rad54/Ku70 mutant cell line (AID 743015). Also: nearly all actives have a fitted effect of over 60% in size. Also: potency is read from the fitted curve at half-maximal effect.
The nature of assay [5]: qHTS assay to identify small molecule antagonists of the androgen receptor (AR) signaling pathway - cell viability counter screen (AID 743033; also: nearly all actives have a fitted effect of over 45% in size; also: potency is read from the fitted curve at half-maximal effect).
Assay [6] in a line: qHTS assay to identify small molecule antagonists of the androgen receptor (AR) signaling pathway using the MDA cell line - cell viability counter screen (AID 743041; also: nearly all actives have a fitted effect of over 45% in size). The method in brief: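 qHTS viability read-out; MDA-kb2 AR-luc; R1881-stimulated; 16 h exposure at 37C, 0% CO2; CellTiter-Fluor, 30 min; fluorescence intensity.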
In assay [7] the target is Androgen receptor (Homo sapiens) (UniProt P10275). Nature of the assay: qHTS assay to identify small molecule agonists of the androgen receptor (AR) signaling pathway (AID 743036; active = well fitted activation curve with a large enough effect in the signal ratio in the repeat runs, with a control signal flat, not every such curve was filed as active; the % refers to the signal ratio; also: potency is read from the fitted curve at half-maximal effect). The method in brief: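 Beta-lactamase under UAS control, stably integrated in HEK293 GripTite cells, reports receptor activation. After 16 h compound treatment, cells received FRET substrate for 2 h at room temperature before fluorescence reading.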
Sequence of Androgen receptor (Homo sapiens) (P10275 whole entry, looked up): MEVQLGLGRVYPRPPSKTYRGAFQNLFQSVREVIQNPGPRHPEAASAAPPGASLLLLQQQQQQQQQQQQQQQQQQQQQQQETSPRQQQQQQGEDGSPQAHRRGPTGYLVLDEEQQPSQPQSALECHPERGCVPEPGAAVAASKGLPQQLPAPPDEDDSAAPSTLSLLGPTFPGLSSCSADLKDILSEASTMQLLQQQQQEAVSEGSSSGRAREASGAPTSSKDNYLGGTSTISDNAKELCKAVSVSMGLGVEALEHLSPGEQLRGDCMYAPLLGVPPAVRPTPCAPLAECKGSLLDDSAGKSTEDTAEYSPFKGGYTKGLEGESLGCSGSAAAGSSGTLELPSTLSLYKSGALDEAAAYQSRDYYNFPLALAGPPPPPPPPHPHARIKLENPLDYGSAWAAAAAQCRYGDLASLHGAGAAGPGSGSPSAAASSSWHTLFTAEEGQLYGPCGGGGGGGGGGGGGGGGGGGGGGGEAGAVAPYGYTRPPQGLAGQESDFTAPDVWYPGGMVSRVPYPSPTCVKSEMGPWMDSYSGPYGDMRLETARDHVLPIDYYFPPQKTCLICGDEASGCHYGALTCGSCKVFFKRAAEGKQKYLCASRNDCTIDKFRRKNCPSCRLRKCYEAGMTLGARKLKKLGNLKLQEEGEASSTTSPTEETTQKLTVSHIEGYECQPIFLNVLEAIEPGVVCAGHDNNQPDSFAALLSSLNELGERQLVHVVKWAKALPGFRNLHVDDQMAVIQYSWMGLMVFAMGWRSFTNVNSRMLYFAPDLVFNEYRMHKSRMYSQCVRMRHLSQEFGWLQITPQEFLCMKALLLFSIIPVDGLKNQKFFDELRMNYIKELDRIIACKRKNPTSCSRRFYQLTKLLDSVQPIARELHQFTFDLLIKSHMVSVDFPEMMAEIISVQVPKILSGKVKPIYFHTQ

For assay [8] the target is unchanged. Nature of the assay: qHTS assay to identify small molecule agonists of the androgen receptor (AR) signaling pathway using the MDA cell line (AID 743040; also: nearly all actives have a fitted effect of over 20% in size). Conditions: MDA-kb2 AR-luc cells, MMTV luciferase, 16 h; activity change: at 70.3 µM (top of the series), stronger effect = higher value. The method in brief: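 Agonist activity is measured as luciferase luminescence in human MDA-kb2 cells whose MMTV reporter responds to both AR and GR. Compounds in DMSO incubate 16 h at 37C, 0% CO2, and ONE-Glo is read after 30 min.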

The target is the same in assay [9]. As to the kind of experiment: qHTS assay to identify small molecule antagonists of the androgen receptor (AR) signaling pathway using the MDA cell line (AID 743042; also: nearly all actives have a fitted effect of over 55% in size). The method in brief: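 MDA-kb2 cells (human breast carcinoma, stably carrying an MMTV-luciferase reporter responsive to AR and GR) were plated at 3,000 cells/well and preincubated 5 hr at 37C, then given compound plus R1881 agonist for 16 h. ONE-Glo luminescence was read.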

For assay [10] the target is unchanged. As to the kind of experiment: qHTS assay to identify small molecule antagonists of the androgen receptor (AR) signaling pathway (AID 743035; active = well fitted inhibition curve with a large enough effect in the signal ratio in the repeat runs, not every such curve was filed as active; the % refers to the signal ratio; also: potency is read from the fitted curve at half-maximal effect). The essentials:
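R1881 agonist challenge of a HEK293 UAS-beta-lactamase AR reporter line in the presence of compound (16 h, 37C); signal taken as FRET fluorescence after 2 h with LiveBLAzer B/G substrate at room temperature.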

As to `C[Si](Cn1cncn1)(c1ccc(F)cc1)c1ccc(F)cc1`, the Potency result in [1] and in [6] was “inactive” throughout. Further, the Potency in [2] was 12.6 µM (active) and 10.9 µM (active); in assay [3], 3.98 µM (active) and 4.86 µM (active); in [4], 8.92 µM (active) and 9.69 µM (active); in assay [5], 14.3 µM (active).

As for `CCC1(CC)C(=O)NC(=O)NC1=O`, the Potency entry in [1], in assay [2], in assay [3], in [4], in [5] and in assay [6] was “inactive” each time.

For the molecule `NP(N)(=O)NC(=O)c1ccc(F)cc1`, the Potency entry in [1], in [2], in [3], in assay [4], in assay [5] and in [7] was “inactive” throughout. Also, the Potency entry in assay [8], in assay [6] and in [9] was “inactive” in each case.

Consider `C1CCNCC1`, for which the Potency entry in assay [1], in [2], in [3], in [4], in assay [5] and in [6] was “inactive” each time.

In the case of `C=CC(=O)OCC`, the Potency result in [1], in assay [2] and in assay [3] was “inactive” throughout.

With `c1ccc2c(c1)-c1cccc3cccc-2c13`, the Potency result in [1], in assay [2], in assay [4], in [5] and in assay [6] was “inactive” in each case. Besides, the Potency entry in assay [3] is “inactive and 61.1 µM (active)”.

As for `CCc1cnc(C2=NC(C)(C(C)C)C(=O)N2)c(C(=O)O)c1` (stereo unspecified), the Potency entry in assay [1], in assay [2], in assay [3], in assay [4], in assay [5] and in assay [6] was “inactive” in each case.

With `CCC1(C2=NCCN2)Cc2ccccc2O1` (stereo unspecified), the Potency entry in [1], in assay [5], in assay [8], in assay [6] and in assay [9] was “inactive” in each case. The Potency in assay [2] is 5.31 µM (active); in [3], 5.31 µM (active); in [4], 6.68 µM (active); in [10], 19 µM (active); in [7], 23.9 µM (active).

Turning to `CC1(C)[C@H](C(=O)O[C@H](C#N)c2cccc(Oc3ccccc3)c2)[C@@H]1C=C(Br)Br`, the Potency result in assay [1], in assay [2], in [5], in assay [10], in [7] and in assay [8] was “inactive” throughout. Moreover, the Potency entry in assay [6] and in assay [9] was “inactive” in each case. The Potency result in assay [3] is “inactive and 48.6 µM (active)”; in assay [4], “inactive and 43.3 µM (active)”.

In the case of `CCCCC#N`, the Potency entry in assay [1], in assay [2], in assay [3], in assay [4], in [5] and in assay [6] was “inactive” throughout.

Turning to `C[N+](C)(C)CCOC(=O)C(O)(c1ccccc1)c1ccccc1`, the Potency entry in assay [1], in assay [2], in assay [3], in assay [4], in assay [5] and in [6] was “inactive” in each case.

For `OCCCl`, the Potency entry in [1], in [2], in assay [3], in assay [4] and in assay [6] was “inactive” each time.

`CON(C)C(=O)Nc1ccc(Cl)cc1`: the Potency entry in [1], in [2], in assay [3], in assay [4], in assay [5] and in [6] was “inactive” each time.

Take `CCC1CCC(=O)O1` (stereo unspecified): the Potency result in assay [1], in assay [2], in assay [3], in assay [4] and in assay [6] was “inactive” throughout.

As for `C[N+]1(CCF)[C@@H]2CC[C@H]1CC(OC(=O)C(O)(c1ccccc1)c1ccccc1)C2` (stereo partly specified), the Potency result in assay [1], in assay [2], in assay [3], in assay [4], in assay [5] and in assay [6] was “inactive” each time.

As to `CC(C)[C@@H](C(=O)O[C@@H](C#N)c1cccc(Oc2ccccc2)c1)c1ccc(Cl)cc1`, the Potency entry in assay [1], in assay [2] and in assay [6] was “inactive” in each case. The Potency entry in assay [3] is “inactive and 54.5 µM (active)”; in assay [4], 30.6 µM (active).

As to `SCc1ccccc1`, the Potency result in assay [1], in [2], in assay [3], in [4] and in [6] was “inactive” throughout.

On to `Cc1ccc2c(C)cccc2c1`, for which the Potency result in [1], in assay [2], in assay [3], in assay [4], in assay [5] and in [6] was “inactive” in each case.

As for `CC(Cc1ccccc1)NCc1ccccc1Cl` (stereo unspecified), the Potency result in assay [1], in [5] and in assay [6] was “inactive” throughout. Besides, the Potency is 18.8 µM (active) in assay [2], 15 µM (active) in assay [3] and 18.8 µM (active) in assay [4].

Take `CC(C)(c1ccccc1)c1cc(-n2nc3ccccc3n2)c(O)c(C(C)(C)c2ccccc2)c1`: the Potency result in [1], in assay [2], in assay [3], in assay [4], in [5] and in assay [6] was “inactive” in each case.

Regarding `CC[N+]1(C)CCCC(OC(=O)C(O)(c2ccccc2)c2ccccc2)C1` (stereo unspecified), the Potency result in assay [1], in [2], in assay [3], in assay [4] and in assay [6] was “inactive” throughout.

On to `NNCCO`, for which the Potency result in [1], in [2], in assay [3], in assay [4], in assay [5] and in assay [6] was “inactive” each time.

As to `CN1C[C@H](C(=O)N[C@]2(C)O[C@@]3(O)[C@@H]4CCCN4C(=O)[C@H](Cc4ccccc4)N3C2=O)C=C2c3cccc4[nH]cc(c34)C[C@H]21`, the Potency result in [1], in assay [5] and in assay [6] was “inactive” each time. Further, the Potency in assay [2] was 21.1 µM (active) and 48.8 µM (active) and 22.6 µM (active); in assay [3], 23.7 µM (active) and 27.4 µM (active) and 18 µM (active); in assay [4] it was 9.44 µM (active) and 13.7 µM (active) and 10.1 µM (active).

Take `CCCSP(=S)(OCC)Oc1ccc(SC)cc1` (stereo unspecified): the Potency result in [1], in [5] and in assay [6] was “inactive” throughout. Also, the Potency in [2] is 43.3 µM (active); in assay [3], 15.4 µM (active); in [4] it was 27.3 µM (active).

Turning to `CCCCOC(=O)CCC(=O)OCCCC`, the Potency entry in [1], in assay [2], in assay [3], in assay [4] and in [6] was “inactive” throughout.

On to `CCCC[P+](CC)(CCCC)CCCC` (tested in a mixture with another compound), for which the Potency result in [1], in assay [5] and in assay [6] was “inactive” in each case. Further, the values for the Potency in [2], in assay [3] and in [4] were 27.5 µM (active), 17.4 µM (active) and 12.3 µM (active), respectively.

As for `CCCN(CCC)c1c([N+](=O)[O-])cc(C(C)C)cc1[N+](=O)[O-]`, the Potency result in [1], in [3], in [5] and in assay [6] was “inactive” in each case. The Potency entry in [2] is “inactive and 61.1 µM (active)”; in [4], “inactive and 54.5 µM (active)”.

As for `CCCCC(CC)COC(=O)c1c(Br)c(Br)c(Br)c(Br)c1C(=O)OCC(CC)CCCC` (stereo unspecified), the Potency result in assay [1], in assay [2], in assay [3], in [4], in assay [5] and in assay [6] was “inactive” each time.

On to `CCOP(=S)(OCC)SCSc1cc(Cl)ccc1Cl`, for which the Potency result in [1], in [2], in assay [3], in assay [4], in [5] and in assay [6] was “inactive” in each case.
